Laboratory results from PubChem BioAssay AID463173 (ICCB-Longwood Screening Facility, Harvard Medical School, 2010).
About 4,300 (8.3%) of roughly 52,000 compounds were called active. No stated cut-off is given here; in the data, active means survival mostly below about 52% (no sharp cut-off); inactive means mostly above about 56%. Shown is part of a subset that was picked to be rich in actives.

Tested on: DeltatarO mutant
Experiment: growth inhibition of S. aureus wild type versus tarO mutant, primary screen, teichoic acid synthesis inhibitors, RN4220, OD600 (AID 463173)
Settings: OD600, 18 h, hits give low values, screened at 18.75 µg/mL (by protocol)

Which survival does the source give for CCOc1ccc(C(=O)N2CCc3cc(OC)c(OC)cc3C2COc2ccc3c(C)cc(=O)oc3c2)cc1OCC (stereo not drawn) here?
Its survival is 57% (inactive).

For Cn1c(COc2ccccc2C(C)(C)C)nc2ccccc21, which survival is on record?
Its survival is 5% (active).

With COc1cccc(C2CC(=O)N(c3ccc(F)cc3)C3=C2C(=O)OC3)c1OC (stereo not drawn) as the compound, how does the survival read?
The survival was 75% (inactive).

Which survival does the source give for COc1ccc(NC(=O)C2=C(C)Nc3ncnn3C2c2ccc[nH]2)cc1 (stereo not drawn) here?
Its survival is 94% (inactive).

With COc1ccccc1Nc1cc(C(=O)NCc2cccs2)c2ccccc2n1 as the compound, how does the survival read?
Its survival is 73% (inactive).

For CCCCC(Sc1nc2cc3c(cc2c(=O)n1CCCC(=O)NCc1ccc2c(c1)OCO2)OCO3)C(=O)OCC (stereo not drawn), which survival is on record?
Its survival is 82% (inactive).

For CC1CCN(S(=O)(=O)c2ccc3c(c2)N(CC(=O)NCCc2ccc(Cl)cc2)C(=O)CO3)CC1, which survival is on record?
Its survival is 87% (inactive).

Which survival does the source give for COc1ccccc1CCNC(=O)C1CCN(c2nc3ccccc3nc2C(F)(F)F)CC1 here?
The survival was 117% (inactive).

How did the survival turn out when Cc1cc(C)c(S(=O)(=O)NCC(c2ccco2)S(=O)(=O)c2cccs2)c(C)c1 (stereo not drawn) was run?
Its survival is 25% (active).

With COc1ccc(N2CCN(S(=O)(=O)c3ccc(C4CCCCC4)cc3)CC2)cc1 as the compound, how does the survival read?
The survival was 79% (inactive).

Which survival does the source give for CCCCn1c(=N)c(C(=O)NC2CCCCC2)cc2c(=O)n3cccc(C)c3nc21 here?
The survival was 62% (inactive).

Which survival does the source give for CCCC(=O)Nc1ccc(-c2nc3ncccc3o2)cc1C here?
Its survival is 69% (inactive).

How did the survival turn out when CCc1ccccc1NC(=O)Cn1c(SCc2ccc(F)cc2)nc2ccncc21 was run?
Its survival is 36% (active).

How did the survival turn out when CCc1ccc(C(=O)COC(=O)C(NC(=O)C2CCC(C)CC2)C(C)C)cc1 (stereo not drawn) was run?
The survival was 72% (inactive).

CCc1ccc(NC(=O)C(Cc2ccccc2)NS(=O)(=O)c2ccc3c(c2)c(=O)n(C)c(=O)n3C)cc1 (stereo not drawn) was tested. Which survival did it give?
Its survival is 45% (active).

Which survival does the source give for COc1ccc(OC)c(NC(=O)CN2CCCN(Cc3ccccc3Cl)S2(=O)=O)c1 here?
The survival was 128% (inactive).

With CCOC(=O)c1cccc(NC(=O)c2ccc3c(c2)nnn3CC)c1 as the compound, how does the survival read?
The survival was 66% (inactive).

For Cc1ccc2c(c1)C(=O)C(=O)N2Cc1ccc(OCCC(C)C)cc1, which survival is on record?
Its survival is 93% (inactive).

How did the survival turn out when CCOC(=O)c1c(-c2cccs2)csc1NC(C)=O was run?
Its survival is 69% (inactive).

For CCN(CC)CCNC(=O)c1ccc(-n2c(-c3ccccc3)cc3c2CCCC3)cc1, which survival is on record?
Its survival is 8% (active).

For N#CCOc1nc(OCC#N)nc(OCC#N)n1, which survival is on record?
The survival was 1% (active).

With CCOC(=O)c1sc(N2C(=O)c3oc4cc(C)c(C)cc4c(=O)c3C2c2cccc(O)c2)nc1C (stereo not drawn) as the compound, how does the survival read?
The survival was 78% (inactive).

With Cc1ccc(-c2nnc(Nc3ccc(O)cc3)c3ccccc23)cc1S(=O)(=O)N1CCCCC1 as the compound, how does the survival read?
Its survival is 104% (inactive).

How did the survival turn out when Cc1cccc(NC(=O)CSc2nc3c(sc4ccccc43)c(=O)n2CCCC(=O)NC2CCCC2)c1 was run?
Its survival is 87% (inactive).

COc1cccc(Nc2nc3ccc(C)cc3nc2-n2nc(C)cc2C)c1 was tested. Which survival did it give?
The survival was 88% (inactive).

How did the survival turn out when O=C(COC(=O)CCCC1=NS(=O)(=O)c2ccccc2N1)Nc1ccc(Br)cc1 was run?
Its survival is 72% (inactive).

For COc1ccc(S(=O)(=O)NCc2ccc3c(c2)CCN3C(=O)c2ccc(C)cc2)cc1Cl, which survival is on record?
The survival was 112% (inactive).

For CCn1c(SCc2ccccc2C)nc(=O)c2c(C(=O)OC)cc(C3CC3)nc21, which survival is on record?
Its survival is 71% (inactive).

Which survival does the source give for Cc1nc2c(C(=O)NCCc3ccc(Cl)cc3)cnn2c(C)c1Cc1c(F)cccc1Cl here?
Its survival is 75% (inactive).

With Cc1ccc(NC(=O)C2CCN(c3ncccn3)CC2)cc1F as the compound, how does the survival read?
Its survival is 53% (active).

How did the survival turn out when CC(=O)c1cccc(NC(=O)Cn2c(-c3cncs3)nc3ccccc32)c1 was run?
Its survival is 67% (inactive).

How did the survival turn out when CC1CN(C(=O)N2CCC(C(=O)NC3CCCCCC3)CC2)c2cc(Cl)ccc2O1 (stereo not drawn) was run?
The survival was 61% (inactive).

For COc1cccc(N2CCN(S(=O)(=O)c3ccc(-c4ccno4)cc3OC)CC2)c1, which survival is on record?
The survival was 64% (inactive).

How did the survival turn out when Cc1cccc2nc(-c3ccccn3)c(Nc3ccc(F)cc3)n12 was run?
Its survival is -9% (active).

With CSc1ccc(CCNC(=O)c2cc3cc4cc(C)ccc4nc3s2)cc1 as the compound, how does the survival read?
The survival was 144% (inactive).

Which survival does the source give for COc1ccc(Cn2c(CCC(=O)NCc3cccc(Cl)c3)nc3cccnc32)cc1 here?
The survival was 129% (inactive).

S=c1nc(Cc2cccs2)[nH]c2ccccc12 was tested. Which survival did it give?
Its survival is 100% (inactive).

For CCN1C(C(=O)c2ccccc2)=C(OC(=O)COc2ccc(OC)cc2)c2ccccc2S1(=O)=O, which survival is on record?
Its survival is 60% (inactive).

Which survival does the source give for COc1cccc(C(=O)Nc2nc3nc(C)c(C)c(=O)n3[nH]2)c1 here?
The survival was 104% (inactive).

For CCc1nn2c(=O)cc(COC(=O)c3ccccc3NC(=O)c3ccc(C(C)(C)C)cc3)nc2s1, which survival is on record?
Its survival is 91% (inactive).

With CCc1ccc(C2C(C#N)=C(N)Oc3cc(N)ccc32)cc1 (stereo not drawn) as the compound, how does the survival read?
The survival was 102% (inactive).

How did the survival turn out when Cc1ccc(C)c(NC(=O)CCNS(=O)(=O)c2ccc3c(c2)CCCC(=O)N3)c1 was run?
The survival was -4% (active).

For COc1cc(C2c3c(-c4ccc(C)cc4)n[nH]c3C(=O)N2c2ccc(F)cc2)ccc1O (stereo not drawn), which survival is on record?
Its survival is 95% (inactive).

Which survival does the source give for COc1ccc2c(Sc3ccc(C)cc3)c(C(=O)NC(C)C)[nH]c2c1 here?
The survival was 86% (inactive).

Which survival does the source give for COc1ccc(NC(=O)NCCc2c(C)nn(C)c2C)c(OC)c1 here?
Its survival is 90% (inactive).

For COc1ccc(N2CCN(C(CNC(=O)C(=O)NCc3ccc(C)cc3)c3cccnc3)CC2)cc1 (stereo not drawn), which survival is on record?
The survival was 61% (inactive).

For CCCn1c2ccccc2c2cnn(CC(=O)NCCCN(Cc3ccccc3)C(C)C)c(=O)c21, which survival is on record?
The survival was 88% (inactive).

How did the survival turn out when COc1cc2cc(C)c(SCC(=O)N3CCN(C(=O)c4ccco4)CC3)nc2cc1OC was run?
Its survival is 73% (inactive).

Which survival does the source give for COc1ccccc1CNC(=O)CCc1c(C)nc2cc(-c3ccccc3OC)nn2c1C here?
Its survival is 58% (inactive).

With CCn1nc(C)c2c(-c3ccccc3)cc(=O)n(C(C)C(=O)NCCc3ccc(OC)c(OC)c3)c21 (stereo not drawn) as the compound, how does the survival read?
The survival was 92% (inactive).

With c1coc(CNc2ncnc3sc4c(c23)CCCC4)c1 as the compound, how does the survival read?
The survival was 107% (inactive).

Which survival does the source give for CC(C)(C)c1ccc(OCC(=O)N(Cc2ccco2)Cc2ccccc2F)cc1 here?
Its survival is 78% (inactive).

With CS(=O)(=O)N1CCC(c2nc(-c3ccc(S(=O)(=O)NCC4CCCO4)cc3)no2)CC1 (stereo not drawn) as the compound, how does the survival read?
The survival was 85% (inactive).

How did the survival turn out when CCOc1ccccc1OCCCCn1c(-c2ccc(Cl)cc2)nc2ccccc2c1=O was run?
Its survival is 45% (inactive).

How did the survival turn out when COc1ccc(CNC(=O)c2c(O)nc3cc(C)ccn3c2=O)cc1 was run?
Its survival is 78% (inactive).

Which survival does the source give for COC(=O)c1scc(-c2ccc(C)cc2)c1S(=O)(=O)Nc1cccc(Cl)c1C here?
The survival was 101% (inactive).

How did the survival turn out when Cc1ccc(C(c2ccccc2)c2c(C)[nH]c3ccccc23)s1 (stereo not drawn) was run?
The survival was 26% (active).

For Cn1c(=O)[nH]c2cc(-c3noc(-c4cccc(Cl)c4)n3)ccc21, which survival is on record?
The survival was 87% (inactive).
